Drawing on PubChem BioAssay AID504329 (Southern Research Specialized Biocontainment Screening …, 2011), this text covers inhibition for 95 compounds.

Molecules are shown by their SMILES. The campaign covered roughly 340,000 compounds. About 1,000 (0.29%) were called active. No stated cut-off is given here; in the data, inconclusive means inhibition above about 27% without an active follow-up result; inactive means below that. A selection follows. Measured potencies and affinities stand elsewhere.

A short description of this test: H1N1 influenza NS1A inhibitors, functional cell based assay (AID 504329). The conditions noted are these: percent inhibition, at 12.5 µM, active compounds read high.
On to `COc1cccc([C@@H]2CC=C(C(=O)O)[C@H](c3ccc(Br)cc3)N2S(=O)(=O)c2ccc(C)cc2)c1`, for which the inhibition was -4.53% (inactive).

For `CCCCN(C)c1ccc([N+](=O)[O-])cc1`, the inhibition was 11.8% (inactive). With `CN(N=Nc1ccc([N+](=O)[O-])cc1)c1ccccc1` the figure was 8.69% (inactive). Then `Cc1ccc(CSC2=NCCN2C(=O)c2ccc([N+](=O)[O-])cc2)cc1`, with 5.18% (inactive).

With `COc1ccc([C@@H]2CC=C(C(=O)O)[C@H](c3ccccc3)N2S(=O)(=O)c2ccccc2C)cc1`, the inhibition was -3.46% (inactive).

As to `COc1ccc(/C=N/S(=O)(=O)c2cccs2)cc1`, the inhibition is 4.61% (inactive). Consider `COc1ccc(-c2nsc3c(SCc4ccccc4)ncnc23)cc1`, for which the inhibition was -10.6% (inactive). For the compound `O=c1cc2oc3cc(O)c(O)cc3c(-c3ccccc3O)c-2cc1O`, the inhibition was 4.83% (inactive). With `COc1cc(-c2cc(=O)c3ccccc3o2)ccc1O` the figure was -19% (inactive); with `Cc1cc2oc(=O)cc(-c3cc4ccccc4o3)c2cc1O`, -6.82% (inactive).

Consider `Cc1ccccc1-c1cc(=O)c2c(O)cccc2o1`, for which the inhibition is -13.3% (inactive).

In the case of `COc1c(O)cc2oc(-c3ccc(O)c(O)c3)cc(=O)c2c1O`, the inhibition was 2.55% (inactive).

With `COc1ccc2c(=O)cc(-c3ccccc3F)oc2c1`, the inhibition is -4.71% (inactive). Then `O=c1cc2oc3cc(O)c(O)cc3c(-c3ccccc3[N+](=O)[O-])c-2cc1O`, with 20.1% (inactive). Consider `COc1ccc(OC)c(-c2oc3ccccc3c(=O)c2O)c1`, for which the inhibition is -8.28% (inactive). Then `CCCC(OC(=O)CC1Sc2ccccc2NC1=O)C(=O)NCc1ccco1` (stereo not given), with 4.36% (inactive). Consider `N#Cc1cc(-c2ccccc2)oc1NC(=O)c1ccccc1`, for which the inhibition was 0.56% (inactive). With `COc1ccc(N2CCN(C(=O)c3ccc(S(=O)(=O)NCc4ccco4)cc3)CC2)cc1`, the inhibition is 6.25% (inactive). With `Cc1ccc(C(=O)NNC(=O)c2ccc3ccccc3c2O)cc1` the figure was -5% (inactive); with `Cc1ccc(N=Nc2[nH]c3ccccc3c2O)cc1`, -4.85% (inactive); with `COc1ccc(N=Nc2ccc3ccccc3c2)c(O)c1`, 25.1% (inactive). Then `COc1cccc(N=Nc2ccc3cccnc3c2O)c1`, with 6.02% (inactive). With `CCOn1c(=O)c(-c2ccc(F)cc2)[n+]([O-])c2ccccc21` the figure was -9.53% (inactive); with `O=C(COc1ccc(Cl)cc1)NCc1nnc(SCC(=O)Nc2ccc(F)cc2F)o1`, 12.3% (inactive); with `O=C1N2CCSC2=NC1(Nc1nccs1)C(F)(F)F` (stereo not given), -5.52% (inactive).

As to `COC(=O)c1ccccc1S(=O)(=O)N(CCCN1CCOCC1)Cc1cccs1`, the inhibition is 18.3% (inactive).

In the case of `COc1cccc(C2C(C#N)=C(N)N(N(C)C)C3=C2C(=O)CCC3)c1` (stereo not given), the inhibition was -18.6% (inactive). With `Cc1ccc(NCc2nc3ccccc3n2C)cc1` the figure was 3.76% (inactive).

As for `Cn1c(CNc2ccccc2)nc2ccccc21`, the inhibition was -15.8% (inactive). Then `O=C(CCCn1cnc([N+](=O)[O-])n1)Nc1cc(Cl)ccc1O`, with -2.62% (inactive); and `Cc1cc([N+](=O)[O-])nn1Cc1ccc(C(=O)N/N=C/c2ccc(O)cc2O)cc1`, with 2.59% (inactive). Then `O=C(Cn1cnc([N+](=O)[O-])n1)N/N=C/c1cccc(Cl)c1`, with -19.4% (inactive); and `Cc1ccccc1/C=N/NC(=O)Cn1cnc([N+](=O)[O-])n1`, with 0.54% (inactive). With `COc1ccccc1/C=N/NC(=O)Cn1cnc([N+](=O)[O-])n1` the figure was 2.27% (inactive); with `O=C(Cn1cnc([N+](=O)[O-])n1)N/N=C/c1cccc2ccccc12`, 5.61% (inactive).

For `Cc1cc([N+](=O)[O-])nn1CC(=O)N/N=C/c1ccccc1O`, the inhibition is 13.7% (inactive). With `O=C(Cn1cnc([N+](=O)[O-])n1)N/N=C/c1ccc2ccccc2c1` the figure was -2.51% (inactive); with `CCN(CC)S(=O)(=O)c1ccc(Cl)c(NC(=O)COc2ccc3c(C)cc(=O)oc3c2)c1`, 15.6% (inactive).

Consider `CC(=O)c1cccc(NC(=O)CSc2ccc(-c3sc(C)nc3C)nn2)c1`, for which the inhibition is -5.12% (inactive). Then `Cc1ccccc1NC(=O)/C(C#N)=C/c1ccc[nH]1`, with -10.5% (inactive); and `COC(=O)c1ccc(N2CCN(C)CC2)c(NC(=O)COc2ccccc2)c1`, with 4.25% (inactive); and `COc1ccc(-c2noc(Cn3cc(S(=O)(=O)N4CCCC4)ccc3=O)n2)cc1`, with -10.2% (inactive). Then `Cc1ccc(/C=N/n2c(-c3ccc(Cl)cc3)n[nH]c2=S)o1`, with 2.1% (inactive); and `Cc1cc(OCC(=O)N2CCC(C(=O)O)CC2)c2c3c(c(=O)oc2c1)CCC3`, with -2.02% (inactive); and `O=C(c1c(F)cccc1F)N1CCN(c2cccc(C(F)(F)F)c2)CC1`, with -9.64% (inactive). Then `Nc1nc(-c2ccccc2)c(N=Nc2ccc(Cl)cc2)s1`, with 11.4% (inactive); and `Nc1ccc(N=Nc2ccccc2Cl)c(N)n1`, with 26.8% (inactive). As to `Nc1nc(-c2ccccc2)c(-c2ccccc2)s1`, the inhibition was 4.73% (inactive). With `Nc1nc(-c2ccccc2)c(N=Nc2cccnc2)s1` the figure was 18% (inactive); with `C=C(C)COc1ccc(-c2[nH]ncc2-c2ccc(OC)cc2)c(O)c1`, 9.07% (inactive). With `CC(=O)c1sc(NC(=O)C2CCCN2S(=O)(=O)c2ccccc2F)nc1C` (stereo not given) the figure was -3.2% (inactive); with `COc1cc(C)ccc1OCCCOc1c(Cl)cccc1Cl`, -6.86% (inactive); with `CN(C)/N=C/C=C1\CC/C(=C\c2ccc(Br)cc2)C1=O`, 5.12% (inactive). `CC(C)c1ccc(/C=C2\CC/C(=C\C=N\N(C)C)C2=O)cc1`: the inhibition is 2.58% (inactive). Take `O=C(Nc1sc2c(c1C(=O)N1CCOCC1)CCCCC2)c1cccnc1`: the inhibition is 1.63% (inactive). With `Cc1nccn1CC(=O)N/N=C/c1c[nH]c2ccccc12`, the inhibition was -1.01% (inactive). With `COc1cccc(/C=N/NC(=O)Cn2ccnc2C)c1` the figure was -3.78% (inactive). Then `Cc1nccn1CC(=O)N/N=C/c1cccs1`, with -26.6% (inactive); and `Cc1nccn1CC(=O)N/N=C/c1cccc(O)c1`, with -4.69% (inactive). Consider `COc1ccc(/C=N/N=C2/NC(=O)C(c3ccccc3)(c3ccccc3)S2)cc1`, for which the inhibition was 9.74% (inactive).

With `Cc1cccc(OCc2nnc(SCC(=O)Nc3cccc(C(=O)N4CCOCC4)c3)n2C)c1`, the inhibition was -2.72% (inactive). Then `CN(CC(=O)Nc1ccccc1Br)C(=O)COc1cccc2c1OC(C)(C)C2`, with -2.61% (inactive). With `Cc1cc(OCC(=O)N(C)C2CCCCC2)ccc1Cl` the figure was 1.86% (inactive). With `COc1ccc(C2CC(c3cccs3)=NN2C(=O)CSc2nc(=O)n3ccccc3n2)cc1` (stereo not given) the figure was -0.56% (inactive). In the case of `Cc1ccc(NC(=O)CN2C(=O)CN=C(c3ccccc3)c3cc(Cl)ccc32)cc1`, the inhibition is 24.3% (inactive). Then `CN(C)c1ccc(NC(=O)CN2C(=O)CN=C(c3ccccc3)c3ccccc32)cc1`, with -10.1% (inactive). Turning to `CCC(C)Nc1nc(-c2cccc(OC)c2O)nc2ccccc12` (stereo not given), the inhibition was 4.38% (inactive).

For the compound `c1ccc(CNc2nc(-c3ccccn3)nc3ccccc23)cc1`, the inhibition is 24.8% (inactive). Then `CN1CCN(c2nc(-c3ccccn3)nc3ccccc23)CC1`, with 10.9% (inactive); and `c1ccc(CCNc2nc(-c3ccccn3)nc3ccccc23)cc1`, with 21% (inactive); and `CCCN(CCC)c1nc(-c2ccccn2)nc2ccccc12`, with 10.6% (inactive). Then `C/C(=N\Nc1nc(-c2ccccn2)nc2ccccc12)c1ccc(F)cc1`, with 0.16% (inactive); and `Oc1ccccc1-c1nc(NCc2ccco2)c2ccccc2n1`, with -19.2% (inactive); and `c1ccc(N2CCN(c3nc(-c4ccccn4)nc4ccccc34)CC2)cc1`, with 18.4% (inactive). In the case of `Cc1noc(C)c1C(=O)OCC(=O)Nc1ccc(N2CCOCC2)cc1`, the inhibition was 5.46% (inactive). With `O=C(Nc1ccc(OC(F)F)cc1)c1cc(S(=O)(=O)N2CCOCC2)ccc1N1CCCC1` the figure was -1.31% (inactive); with `Cc1[nH]c2ccccc2c1C(=O)CNc1nccs1`, -1.86% (inactive); with `Cc1cccc(-c2nc(C#N)c(N3CCCCC3)o2)c1`, 3.65% (inactive). With `COc1ccc(C2(OC)Oc3cc(OC)ccc3C(=O)C2(O)OC)cc1` (stereo not given), the inhibition is -14.3% (inactive).

For `COC(=O)c1ccccc1NC(=O)C1CCN(S(C)(=O)=O)CC1`, the inhibition was -15.6% (inactive). Then `CCCCCN(C(=O)CCC(=O)OCC(=O)c1cccc(OC)c1)c1c(N)n(CCCC)c(=O)[nH]c1=O`, with -2.41% (inactive); and `O=C(O)c1ccccc1NCCO`, with -4.36% (inactive). With `O=C1c2cccc(NCCNCCO)c2C(=O)c2cccc(NCCNCCO)c21` the figure was 28% (inactive); with `OCCNCCO`, -1.33% (inactive). Then `O=C(O)CCNc1ccc(NCCC(=O)O)c2c1C(=O)c1ccccc1C2=O`, with 22.7% (inactive); and `Cc1ccc(C2/C(=C(\O)c3c(C)nc4ccccn34)C(=O)C(=O)N2CCN(C)C)o1` (stereo not given), with -13.9% (inactive); and `COc1ccc(NC(=O)COC(=O)CCCOc2ccc(Cl)cc2Cl)cc1Cl`, with -5.19% (inactive).

For the compound `Cc1[nH]nc2c1C(c1cnn(C)c1)C(C#N)=C(N)O2` (stereo not given), the inhibition is -1.46% (inactive). Then `Cc1ccc(NS(=O)(=O)c2cc([N+](=O)[O-])ccc2NNC(=S)Nc2cc(C)ccc2C)c(C)c1`, with 21.2% (inactive); and `COc1ccc(NC(=S)NNc2ccc([N+](=O)[O-])cc2S(=O)(=O)Nc2ccc(C)cc2C)cc1`, with 17.3% (inactive). As to `Cc1cc(C)nc(NC(=NCc2ccc3c(c2)OCO3)NC(=O)Nc2ccccc2)n1`, the inhibition is 12.4% (inactive). With `O=S(=O)(NC1CCC(NS(=O)(=O)c2c(F)cccc2F)CC1)c1ccc2c(c1)OCCO2` (stereo not given) the figure was 6.49% (inactive); with `Nc1nc(N)c(N=Nc2ccc(C(=O)O)cc2)c(N)n1`, 17.8% (inactive); with `O=C(O)c1ccc(N/N=C/c2ccnc3ccccc23)cc1`, 12.7% (inactive). With `CC(=NCCN1CCOCC1)c1c(O)n(-c2ccccc2C)c(=O)[nH]c1=O` the figure was 5.2% (inactive).

Broadly, the inhibition is the change of the read-out against control, counted positive when it falls.
